Rows were chosen to be rich in hits. Some 1.2% of all compounds tested hit in one or more screens of this group.
GRK2 aptamer HTS = compounds blocking aptamer binding on GRK2 – biochemical, human GRK2, bead flow cytometry, HTS, primary screen. Beta-adrenergic receptor kinase 1 (Homo sapiens), P25098. FAM-aptamer displacement from GRK2. inhibition of aptamer binding, % at 10 µM. 0.59% of 330,000 active. AID 488847, 2010;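 active = inhibition of aptamer binding above 40%, roughly 3 SD of noise, on plates passing a quality check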;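 note: median bead fluorescence of bound FAM aptamer so fluorescent compounds give negative values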
Target sequence (P25098 whole entry, looked up): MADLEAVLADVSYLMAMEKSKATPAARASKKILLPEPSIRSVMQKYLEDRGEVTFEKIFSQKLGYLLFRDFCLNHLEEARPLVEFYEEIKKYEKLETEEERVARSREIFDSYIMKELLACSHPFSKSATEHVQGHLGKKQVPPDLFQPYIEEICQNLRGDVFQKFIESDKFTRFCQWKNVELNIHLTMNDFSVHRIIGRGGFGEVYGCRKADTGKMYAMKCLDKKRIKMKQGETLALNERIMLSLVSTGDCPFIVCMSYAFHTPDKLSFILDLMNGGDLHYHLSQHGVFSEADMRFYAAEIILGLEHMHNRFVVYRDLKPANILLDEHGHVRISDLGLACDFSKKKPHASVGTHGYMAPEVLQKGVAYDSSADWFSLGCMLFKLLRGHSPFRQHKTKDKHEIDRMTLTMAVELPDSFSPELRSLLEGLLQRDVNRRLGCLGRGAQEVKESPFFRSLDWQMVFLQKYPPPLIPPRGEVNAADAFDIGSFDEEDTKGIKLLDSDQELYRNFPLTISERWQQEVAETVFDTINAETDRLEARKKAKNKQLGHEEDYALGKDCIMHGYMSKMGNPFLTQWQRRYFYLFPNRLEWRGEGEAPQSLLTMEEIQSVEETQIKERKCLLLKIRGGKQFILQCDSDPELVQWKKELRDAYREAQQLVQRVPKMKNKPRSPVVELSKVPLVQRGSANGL
Platelet DG rel = inhibitors of platelet dense granule secretion, primary screen, cell-based, MLPCN, human platelets. human platelet-rich plasma, SFLLRN dense granule ATP release, luminescence. inhibition, %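 (compounds screened at 7.5 µM in platelet-rich plasma)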. 0.22% of 300,000 active. AID 1663, 2009;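 active = mean replicate score, as percent of positive control, at or above 50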
NTR1 ag = agonists of human NTR1, primary screen, imaging, U2OS cells, beta-arrestin-GFP, high content; Neurotensin receptor type 1 (Homo sapiens), P30989; NTR1-U2OS beta-arrestin-GFP spot imaging, agonist mode; activation, % at 20 µM; 0.17% of 330,000 active; AID 493036, 2011;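 active = activation at or above 40% of the spot to cytoplasm intensity ratio, with at least 20 cells analyzed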;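 note: 0% = DMSO without peptide and 100% = 100 nM NTR1 peptide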
MIN6 prolif = inducers of MIN6 beta-cell proliferation, primary screen, ATP luminescence, uHTS. proliferation, % at 10 µM. 0.29% of 330,000 active. AID 2380, 2010. MIN6 cells proliferation, ATPlite luminescence, 48 h; cells starved in 0.2% serum; 100% = growth in 10% serum;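 active = compounds whose signal lies at least 3.5 SD above the mean of all wells on their plate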;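 note: 0% = DMSO-treated cells in low-serum medium and 100% = 10% serum control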
NTR1 ag confirm = NTR1 agonists, single-dose retest, confirmation, imaging, U2OS cells, beta-arrestin-GFP, single concentration; shares compounds with NTR1 ag; NTR1-U2OS beta-arrestin-GFP translocation imaging; activation, % at 20 µM; 38% of 480 active; AID 504550, 2011;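 active = mean activation at 20 µM of at least 40%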;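 note: 0% = DMSO without peptide and 100% = 100 nM NTR1 peptide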
Active calls of the source: *; . = no result shown.

SMILES	GRK2 aptamer HTS	Platelet DG rel	NTR1 ag	MIN6 prolif	NTR1 ag confirm
NC(=O)c1ccccc1N/C=C/C(=O)c1ccco1	3	7	2	-3	.
CCOC(=O)C1(Cc2ccccc2C)CCCN(C(=O)c2ccoc2)C1 (configuration not stated)	6	-5	0	4	.
Cc1cc2c(N=NC(=O)C3CC3c3ccccc3)c(O)[nH]c2cc1Br (configuration not stated)	0	-4	42*	-5	26
Cc1ccc(-c2nc(Nc3cccc(O)c3)c3ccccc3n2)cc1	1	-2	57*	-7	44*
CCn1c(SCC(=O)NC(=O)NCc2ccco2)nnc1-c1cccs1	0	-6	1	0	.
Cc1cccc(N(CC(=O)N/N=C/c2ccc(C(=O)O)cc2)S(=O)(=O)c2ccccc2)c1C	1	-41	1	-2	.
c1ccc(CNc2c(-c3cccc(SC4CCCCC4)c3)nc3ccccn23)cc1	0	.	40*	-6	4
Nc1c(C(=O)c2ccccc2O)cnn1-c1ccc(S(=O)(=O)N2CCOCC2)cc1[N+](=O)[O-]	0	-1	1	-3	.
O=C(CSc1cn(CCNC(=O)c2ccccc2)c2ccccc12)NCC1CCCO1 (configuration not stated)	2	4	0	-1	.
COc1ccccc1[C@]1(C)ON(c2ccccc2C(F)(F)F)C1=O	3	.	19	-7	.
Cc1ccccc1C(=NCCCN(C)C)c1ccccc1C	2	-3	-3	0	.
CCOc1ccc(N2C(=O)C3CCCN3C2=S)cc1 (configuration not stated)	2	.	2	-5	.
O=C(/C=C/c1ccc(OCCCF)cc1)Nc1ccnc(-c2ccncc2)n1	0	-1	56*	-1	-8
c1ccc(N(c2ccccc2)c2nc(N3CCCC3)nc(-n3ccnc3)n2)cc1	1	-3	48*	-6	19
Oc1ccc(Cl)cc1/C=C/c1ccc2cccc(O)c2n1	.	11	46*	-5	17
Cc1ccc(S(=O)(=O)N(CC(=O)N2CCN(c3ccc(F)cc3)CC2)C2CCCCC2)cc1	0	-3	-1	-5	.
N#CC1=C(c2ccccc2)/C(=C/c2ccccc2)OC1=O	0	1	66*	-6	87*
C=CCSc1nnc(NC(=O)C23CC4CC(CC(NC(C)=O)(C4)C2)C3)s1	5	0	2	-5	.
O=[N+]([O-])c1ccc2[nH]cc(S(=O)(=O)N3CCN(c4cccc(Cl)c4)CC3)c2c1	1	7	41*	-8	20
CN(C)S(=O)(=O)c1ccc(S(=O)(=O)NCc2cccs2)cc1	0	-19	42*	-1	-2
COc1cc(CC(NC(C)=O)C(=O)NC2CCN(C(=O)Nc3ccccc3C)CC2)cc(OC)c1 (configuration not stated)	0	-3	42*	0	-2
O=C(/C=C/c1ccccc1F)c1cccc([N+](=O)[O-])c1	0	8	42*	-6	61*
Cc1ccc(C(=O)CCC(=O)Nc2ccccc2F)cc1	2	2	0	1	.
Cn1c(SCC(=O)NNC(=O)c2ccccc2)nnc1C(F)(F)F	0	.	2	3	.
O=C(COC(=O)c1cccc(Cl)c1)NCc1ccccc1	1	.	1	-3	.
O=S(=O)(NCc1cccs1)c1ccc(Br)cc1	4	6	1	2	.
O=C1c2ccc(Cl)cc2S(=O)(=O)c2cccc(C(=O)N3CCC(Cc4ccccc4)CC3)c21	5	.	52*	-7	80*
COc1ccc(C(=O)Nn2c(C)nc3ccccc3c2=O)cc1[N+](=O)[O-]	0	-3	-1	-1	.
CCOC(=O)/C=c1\s/c(=C\c2ccc3cc(OC)ccc3c2)c(=O)n1CC(=O)NCC1CCCO1 (configuration not stated)	2	-9	52*	-4	45*
